Assay results as given in the supplement of paper PMC6518042.
A number with no mark means an inactive call.

The molecules below were run on Pectobacterium parmentieri SCC3193 (assay: DuctApe activity index (growth/respiration on compound as sole nutrient source, blank-subtracted) (activity index (0-3)); higher = stronger utilization of the compound, active = 3 or more). Conditions: nutrient role (plate category): carbon.
Experimental: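 Biolog Phenotype Microarray plates PM1, PM2A (carbon), PM3 (nitrogen) and PM4 (phosphorus/sulfur) inoculated with P. parmentieri SCC3193 in M9-C minimal salts medium with Biolog dye A, and read in the OmniLog for 46 h. Each well was tested in triplicate and the experiment was run twice. DuctApe computed a blank-subtracted activity index (AV, 0-3) from the mean curves; growth is positive at AV >= 3 and negative at AV <= 2.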
`CO[C@H]1O[C@H](CO)[C@H](O)[C@H](O)[C@H]1O` [a-Methyl-D-Galactoside] was tested, and the DuctApe activity index was 3 (active).
Molecule `CC1OC(O)C(O)C(O)C1O` [L-Fucose] has a DuctApe activity index of 0.
With `OC[C@H]1O[C@H](OC[C@H]2O[C@H](O[C@]3(CO)O[C@H](CO)[C@@H](O)[C@@H]3O)[C@H](O)[C@@H](O)[C@@H]2O)[C@H](O)[C@@H](O)[C@H]1O` [D-Raffinose] the DuctApe activity index was 3 (active).
Work on `O=C(O)CC(=O)O` [Malonic acid] yielded a DuctApe activity index of 0.
In the case of `OC[C@H]1O[C@H](OC[C@H]2O[C@H](O[C@H]3[C@H](O)[C@@H](O)[C@@H](O)O[C@@H]3CO)[C@H](O)[C@@H](O)[C@@H]2O[C@H]2O[C@H](CO)[C@@H](O)[C@H](O)[C@H]2O)[C@H](O)[C@@H](O)[C@@H]1O` [Glycogen], the DuctApe activity index is reported as 0.
In the case of `O=C[C@H](O)[C@H](O)[C@@H](O)CO` [L-Lyxose], the DuctApe activity index is reported as 0.
For `CC(=O)N[C@H]1[C@H]([C@H](O)[C@H](O)CO)OC(O)(C(=O)O)C[C@@H]1O` (stereo partly drawn) [N-Acetyl-Neuraminic acid], the DuctApe activity index was 0.
For `NCCO` [2-Aminoethanol], the DuctApe activity index was 0.
For `O=C(O)CCC(=O)O` [Succinic acid], the DuctApe activity index was 3 (active).
In the case of `OC[C@H]1OC(O[C@H]2[C@H](O)[C@@H](O)C(O[C@H]3[C@H](O)[C@@H](O)[C@@H](O)O[C@@H]3CO)O[C@@H]2CO)[C@H](O)[C@@H](O)[C@@H]1O` (stereo partly drawn) [Dextrin], the DuctApe activity index is reported as 0.
`C/C(=C/C(=O)O)C(=O)O` [Citraconic acid] showed a DuctApe activity index of 0.
Work on `O=CO` [Formic acid] yielded a DuctApe activity index of 2.
With `O=C(O)C(=O)O` [Oxalic acid] the DuctApe activity index was 0.
In the case of `O=C(O)[C@H](O)[C@@H](O)[C@H](O)[C@H](O)CO` [D-Gluconic acid], the DuctApe activity index is reported as 3 (active).
In the case of `CC(=O)C(=O)O` [Pyruvic acid], the DuctApe activity index is reported as 3 (active).
Molecule `CC(=O)C(C)=O` [2,3-Butanedione] has a DuctApe activity index of 0.
For `OCc1ccccc1O[C@@H]1O[C@H](CO)[C@@H](O)[C@H](O)[C@H]1O` [Salicin], the DuctApe activity index was 3 (active).
`O[C@@H]1[C@H](O)[C@H](O)CO[C@H]1O` [D-Ribose] was tested, and the DuctApe activity index was 3 (active).

Same assay, conditions: nutrient role (plate category): nitrogen
Molecule `O=NO` [Nitrite] has a DuctApe activity index of 0.
For `NCCCC[C@@H](N)C(=O)O` [D-Lysine], the DuctApe activity index was 0.
In the case of `N[C@H](CCC(=O)O)C(=O)O` [D-Glutamic acid], the DuctApe activity index is reported as 0.
Molecule `NCCO` [Ethanolamine] has a DuctApe activity index of 0.
`NCCc1c[nH]cn1` [Histamine] gave a DuctApe activity index of 0.
`NC(=O)C[C@@H](N)C(=O)O` [D-Asparagine] gave a DuctApe activity index of 1.
In the case of `NC=O` [Formamide], the DuctApe activity index is reported as 0.
With `Cc1c[nH]c(=O)[nH]c1=O` [Thymine] the DuctApe activity index was 0.
Molecule `C[C@H](N)C(=O)N[C@@H](CC(=O)O)C(=O)O` has a DuctApe activity index of 1.
Work on `NC(=O)NCCC[C@H](N)C(=O)O` [L-Citrulline] yielded a DuctApe activity index of 0.

Same assay, conditions: nutrient role (plate category): phosphate & sulphur
`O=C(O)[C@H](O)[C@@H](O)[C@H](O)[C@H](O)COP(=O)(O)O` [6-Phospho-Gluconic acid] gave a DuctApe activity index of 2.
`Cc1cn([C@H]2C[C@H](OP(=O)(O)O)[C@@H](CO)O2)c(=O)[nH]c1=O` [Thymidine 3`-Monophosphate] gave a DuctApe activity index of 2.
`NCCS(=O)O` [Hypotaurine] gave a DuctApe activity index of 1.
Work on `O=P(O)(O)OP(=O)(O)O` [Pyrophosphate] yielded a DuctApe activity index of 1.
In the case of `N[C@H](CS)C(=O)O` [D-Cysteine], the DuctApe activity index is reported as 1.
`N[C@@H](Cc1ccc(OP(=O)(O)O)cc1)C(=O)O` [O-Phospho-L-Tyrosine] gave a DuctApe activity index of 2.
Work on `O=P(O)(O)O` [Phosphate] yielded a DuctApe activity index of 1.
For `O=P(O)(O)O[C@H]1[C@H](OP(=O)(O)O)[C@@H](OP(=O)(O)O)[C@H](OP(=O)(O)O)[C@@H](OP(=O)(O)O)[C@H]1OP(=O)(O)O` [Inositol Hexaphosphate], the DuctApe activity index was 0.
Work on `O=c1ccn([C@@H]2O[C@H](CO)[C@@H](O)[C@H]2OP(=O)(O)O)c(=O)[nH]1` [Uridine 2`-Monophosphate] yielded a DuctApe activity index of 2.
For `Nc1nc2c(ncn2[C@@H]2O[C@H](COP(=O)(O)O)[C@@H](O)[C@H]2O)c(=O)[nH]1` [Guanosine 5`-Monophosphate], the DuctApe activity index was 1.
